TDP1 cell noCPT: qHTS for Inhibitors of human tyrosyl-DNA phosphodiesterase 1 (TDP1): qHTS in cells in absence of CPT; DT40 Tdp1-/- hTDP1 cells, no CPT, ATP luminescence, 48 h; Potency, µM (highest dose often 46.2 µM), for inactives: at the top dose activity change, negative = growth inhibition, usual class: inhibitors; actives 15% (n = 420,000); AID 686978, 2013; note: nearly all actives have a fitted effect of over 55% in size
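DT40 Tdp1-/-;hTDP1 cells, no CPT (DMSO vehicle only), 400 cells/well; compounds pin-transferred; ≥48 hr, 37 °C; CellTiter-Glo 30 min RT dark, luminescence read.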
TDP1 cell CPT: growth inhibition of DT40 Tdp1-/-;hTDP1 cells with camptothecin (screen for TDP1 inhibitors) | AID 686979 | actives 12% (n = 420,000) | Potency, µM (series often up to 46.2 µM), for inactives: at the top dose activity change, negative = growth inhibition, hits mostly inhibitors | chicken DT40 Tdp1-/-;hTDP1 cells + 20 nM CPT, ATP luminescence, 48 h; note: nearly all actives have a fitted effect of over 55% in size
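Cell growth measured by CellTiter-Glo luminescence after a minimum 48 h, 37 C compound exposure with 20 nM CPT in Tdp1-knockout DT40 cells stably expressing hTDP1, seeded 400/well; qHTS titration format.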
HT1080-NT tox: kills 2HG-producing HT-1080-NT fibrosarcoma cells | HT-1080-NT fibrosarcoma viability, CellTiter-Glo ATP luminescence, 48 h | Potency, µM (top dose mostly 46.1 µM), without a hit: top-dose activity, negative = less viability, actives largely listed as cytotoxic | actives 1.6% (n = 360,000) | AID 686970;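 note: NT is the 2HG producing partner of a matched IDH1 knockdown line; 0% = DMSO-treated cells and -100% = media-only wells without cells; nearly all actives have a fitted effect of over 55% in size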
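A 48-hour cytotoxicity screen used HT-1080-NT cells plated 2 hours before compound delivery. ATP-based CellTiter-Glo luminescence measured viability, normalized to DMSO and no-cell controls.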
HT1080 IDH1KD tx: toxicity to HT-1080 IDH1 knockdown cells (counter line); Potency, µM (top dose mostly 46.1 µM), for inactives: at the highest dose activity, negative = toxicity, actives largely listed as cytotoxic; AID 686971; HT-1080 IDH1 knockdown viability, ATP luminescence, 48 h; actives 2% (n = 360,000);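 note: 0% = DMSO wells and -100% = cell-free medium wells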
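Assay cells: HT-1080 with IDH1 knockdown, 750 per well, RPMI/5% FBS. Exposure: 48 h at 37 °C following 2 h pre-incubation. Read: CellTiter-Glo luminescence; fitted concentration-response, curve class assigned.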
KB-V1 MDR tox: kills drug-selected multidrug resistant KB-V1 cells; KB-V1 MDR cells viability, CellTiter-Glo, 72 h; Potency, µM (doses to about 46.1 µM), most hits filed as cytotoxic; actives 3.4% (n = 400,000); note: nearly all actives have a fitted effect of over 60% in size
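Readout: CellTiter-Glo luminescence, 10 min after addition. Cells: KB-V1 MDR subline, 72 h at 37 degrees C with compound. Analysis: corrected, normalized data fitted to concentration-effect curves.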
KB-3-1 tox: kills parental KB-3-1 adenocarcinoma cells. actives 1.4% (n = 400,000). Potency, µM (series often up to 46.1 µM), usual class: cytotoxic. AID 1347075. KB-3-1 viability, CellTiter-Glo ATP luminescence, 72 h; note: nearly all actives have a fitted effect of over 60% in size
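KB-3-1 cells, DMEM (no phenol red) + 10% FBS; compound by pin transfer, 72 h, 37 °C. Readout: CellTiter-Glo luminescence after 10 min. Data normalized, curve-fitted.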
* = called active by the depositor; i = inactive; ? = inconclusive; . = not tested or not shown. Sampled rows, rich in hits. Any-hit rate of the full collection: about 19%. Calls come from the whole dose curve; as a rule, active = well fitted curve in the direction sought with a large enough effect; inconclusive = small, poorly fitted or top-dose-only effect, or another doubt; inactive = no such curve, though single readings can be large; an effect the other way counts as inactive or inconclusive. Unless noted, % is set by controls: 0 for no effect and ±100 for the full control effect; potency is the fitted concentration of half-maximal effect.

SMILES	TDP1 cell noCPT	TDP1 cell CPT	HT1080-NT tox	HT1080 IDH1KD tx	KB-V1 MDR tox	KB-3-1 tox
NC(=O)c1c(NC(=O)CN2C(=O)CCC2=O)sc2c1CCCCC2	-20%	-5%	11%	5%	i	i
O=C(CC(O)(c1ccccc1)c1ccccc1)Nc1ccccn1	?	15µM*	7%	2%	15µM*	i
O=C1C(Cl)=C(NCc2ccco2)C(=O)c2ccccc21	8.2µM*	12µM*	?	16µM*	?	?
COc1ccc(OC)c(-c2nc(CN3CCN(C(=O)c4ccco4)CC3)c(C)o2)c1	?	-18%	3%	5%	i	i
CC(=O)N/C(=C\c1ccccc1)C(=O)OCc1cc(C)ccc1C	-2%	9%	11%	15%	i	i
CCOc1ccc(OCc2ccc(C(=O)N3N=C(C(F)F)CC3(O)C(F)F)o2)cc1 (stereo not given)	?	?	?	?	16µM*	i
COC(=O)[C@]12CCCCC=C1N(Cc1ccc(Cl)cc1Cl)C(=O)[C@H](CC(=O)NCC1CCCCC1)C2	18µM*	?	?	?	i	?
Clc1ccc(SCc2cc(N3CCOCC3)nc(-c3ccccn3)n2)cc1	3.3µM*	5.8µM*	-6%	-17%	?	?
CCCc1nc2c(C)cc(Br)cn2c1Cc1ccccc1C(F)(F)F	23µM*	23µM*	?	?	i	i
CCOC(=O)c1cnc2ccc(C)cc2c1Sc1ccccc1	26µM*	?	-7%	-17%	?	?
CCOC(=O)[C@]12CCC=C1N(Cc1cccc3ccccc13)C(=O)[C@H](CC(=O)NCc1ccccc1)C2	?	?	-13%	-26%	?	i
CNC(=O)CN(c1ccc(C(C)C)cc1)S(C)(=O)=O	-10%	0%	5%	0%	i	i
COc1ccc(-c2[nH]ncc2-c2nc(C)cs2)c(O)c1	-23%	-4%	-8%	-9%	i	i
COc1ccccc1N1CCN(C(=O)c2cc3sccc3n2C)CC1	-26%	?	-3%	-12%	i	i
Cn1c(=O)c2c(nc(N/N=C/c3ccc(OC(=O)c4ccco4)cc3)n2Cc2ccccc2)n(C)c1=O	8.2µM*	12µM*	-8%	-4%	?	?
COc1ccc(C[C@H]2CN3C(=NC[C@@H]3C(C)C)N2CCNC(=O)CCC2CCCCC2)cc1	7.3µM*	8.2µM*	-1%	-19%	i	i
COC(=O)C1=C(C)OC(N)=C(C#N)C1c1cccnc1 (stereo not given)	?	21µM*	10%	10%	i	i
CC(=O)NS(=O)(=O)c1ccc(NC(=O)CSc2ccc(C)cc2)cc1	5%	-16%	8%	22%	i	i
CCOC(=O)C1CCCN(C(=O)c2csc(-c3ccc4c(c3)CCO4)n2)C1 (stereo not given)	?	?	-1%	-7%	i	i
O=C(COC(=O)c1cc[n+]([O-])cc1)Nc1ccc(Cl)cc1Cl	-10%	-12%	12%	14%	i	i
CCn1ncc(Cl)c1C(=O)NC(=S)Nc1ccccc1Br	-22%	2%	1%	0%	16µM*	?
CCCCC(CC)CNC(=O)C1CCC(CNS(=O)(=O)c2cccc3nsnc23)CC1 (stereo not given)	21µM*	?	.	.	?	?
CC(C)OCCCn1c(-c2ccco2)nc2nc3ccccc3nc21	23µM*	?	?	?	i	i
CC(C)(C)c1ccc(C(=O)NCC(=O)OCC(=O)Nc2ccc3c(c2)OCCO3)cc1	-8%	-4%	0%	13%	i	i

Assay outcomes: PubChem BioAssay, National Center for Advancing Translational Sciences (NCATS)
